In PubChem BioAssay AID1345082 (National Center for Advancing Translational Sciences (NCATS), 2018):
In all, about 94,000 compounds went through this assay and about 4,000 (4.3%) were called active. Entries that show only a call come without a potency. About 29% were inconclusive and are not listed. Calls follow the shape of the dose curve; as a rule, active = well fitted inhibition curve with a large enough effect; inconclusive = small, poorly fitted or top-dose-only effect; inactive = no such curve, though single readings can be large or run the other way. Only a selection was taken, and actives are over-represented in it overall.

experiment: Cytotoxic Profiling in NIH 3T3 Cell Line of Diverse Libraries Using Quantitative High-Throughput Screening; conditions: NIH 3T3 viability, CellTiter-Glo ATP luminescence, 48-72 h; series mostly up to 96.7 µM; also: nearly all actives have a fitted effect of over 55% in size
Outline: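 Cytotoxicity is measured as loss of cellular ATP: NIH 3T3 cells (400/well) are exposed to compound for 48 or 72 hr at 37 °C, then CellTiter-Glo luminescence is imaged after 10 min at room temperature.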
Potency is read from the fitted curve at half-maximal effect.

| SMILES | Potency |
| --- | --- |
| O=C(Nc1cccnc1)c1ccc2c(c1)OCCN(Cc1ncccn1)C2 | inactive |
| CC1(C)[C@H](Cc2cc(CN3CCCCC3)on2)C[C@@H]1NS(C)(=O)=O | inactive |
| COc1ccc(C(=O)NCc2nnc3cc(-c4nc(C)no4)ccn23)cc1 | inactive |
| Cc1noc(C)c1[S+](=O)([O-])N1CCC2(CC(C(C)C)=NO2)C1 (stereo not drawn) | inactive |
| CC(C)c1ccc(CN2CCc3nc(N(C)C)[nH]c(=O)c3CC2)cc1 | inactive |
| CC(C)C(=O)N1CCC2(CC1)OC(=O)N(Cc1ccccc1F)C2(C)c1ccccc1 (stereo not drawn) | 44.7 µM (active) |
| COc1ccc(Cn2c(C3CCN(C(=O)Cc4ccsc4)CC3)n[nH]c2=O)cc1 | inactive |
| Cc1ccc(C)c(S(=O)(=O)c2nnn3c2nc(NCc2ccc(F)cc2)c2ccccc23)c1 | 28.2 µM (active) |
| Fc1cccc(-c2ncc[nH]2)c1 | inactive |
| CN(C)S(=O)(=O)N1CCCOCCNC(=O)[C@@H]2CCC[C@@H]21 | inactive |
| Cc1ccc(-c2ccccc2CN2CCN([S+](=O)([O-])c3cccc(C(F)(F)F)c3)CC2)cc1Cl | inactive |
| COc1ccc(-c2[nH]nc3ncc(C(=O)Nc4ccccc4)nc23)c(C)c1 | 28.2 µM (active) |
| C=CCN(C)C(=O)C[C@@H]1c2nc(NC(=O)c3ccc(C(C)(C)C)cc3)sc2C[C@@H]2[C@](C)(CO)[C@H](O)CC[C@]21C | 28.2 µM (active) |
| CN(CC#N)C(=O)[C@H]1CN(Cc2ccccc2)C[C@H]1C(=O)O | inactive |
| COc1ccc(NC(=O)N2CCCC(Cc3noc(-c4ccccc4)n3)C2)cc1 (stereo not drawn) | 35.5 µM (active) |
| CN(C)C[C@@H]1CN(C2CCOCC2)C[C@H]1NC(=O)c1ccco1 | inactive |
| O=[S+]([O-])(c1cccs1)N1CCN(c2nccc(Nc3ccccc3F)n2)CC1 | 25.1 µM (active) |
| COc1ccccc1C(=O)N1CCC2(C1)C(=NC1CCCCC1)NC(=O)N2c1cccnc1 (stereo not drawn) | inactive |
| Cn1c([C@H]2CCN(C3CCOCC3)C2)nc2ccccc21 | inactive |
| CN(Cc1ccccc1)Cc1cc(CC2(NCc3ccc(CO)o3)COC2)no1 | inactive |
| CN(C)CCNC(=O)C[C@@H]1c2nc(NC(=O)c3ccc(C(C)(C)C)cc3)sc2C[C@@H]2[C@](C)(CO)[C@H](O)CC[C@]21C | 25.1 µM (active) |
| O=C(Nc1cccc(Cl)c1)C1CN(c2ccccc2)C(=O)N1 (stereo not drawn) | inactive |
| COc1ccc(-c2nc(CN3CCOC(CN)C3)c(C)o2)c2ccccc12 (stereo not drawn) | 25.1 µM (active) |
| COc1cccc(NC(=O)c2c(OC)cc(=O)n3c2CCCC3)c1 | inactive |

| SMILES | Potency |
| --- | --- |
| O=C(C1CCOC1)N1CCC(N(Cc2ccccc2)C2CCOCC2)CC1 (stereo not drawn) | inactive |
| CS(=O)(=O)N1Cc2ccccc2CC2(CCN(Cc3ccncc3)C2)C1 (stereo not drawn) | inactive |
| Cc1noc(C)c1[S+](=O)([O-])NC1CCN(Cc2cccc(-c3ccc(F)c(F)c3)c2)CC1 | 14.1 µM (active) |
| COCCNC(=O)N1CCc2nn(Cc3ccccc3)c(=O)n2CC1 | inactive |
| O=C(CC1CC1)N1C[C@H]2OC(=O)N(CCc3cccc(Cl)c3)[C@H]2C1 | inactive |
| CC(=O)N1CCC(NC[C@H]2O[C@H](Cc3cc(-c4cccc(O)c4)on3)CC[C@@H]2O)CC1 | inactive |
| CNC(=O)[C@H]1C[C@H](Oc2cccnc2)CN1C(=O)c1ccccc1 | inactive |
| O=C(Cc1ccc(F)cc1)N1CCOCC2(CN(Cc3ccccc3)C2)C1 | 35.5 µM (active) |
| Cc1ccc(Nc2ccnc(N3CCCC3C(=O)N3CCC(Cc4ccccc4)CC3)n2)cc1 (stereo not drawn) | 20 µM (active) |
| Cc1ccc2[nH]c(=O)c(CCC(=O)NCc3ccncc3)cc2c1 | inactive |
| COC1CN(c2cccc(F)c2)C12CCN(C1CCOCC1)CC2 (stereo not drawn) | inactive |
| O=C(c1ccc2c(c1)OCO2)N1CCC(n2c(=O)[nH]c3ccccc32)CC1 | inactive |
| O=C(C[C@@H]1O[C@H](CNC(=O)C2CC2)[C@@H](O)[C@H]1O)NCCN1CCOCC1 | inactive |
| Fc1ccc(CN2CC[C@H](c3nnc(-c4ccccc4F)o3)C2)cc1 | inactive |
| COc1ccccc1CN(C(=O)c1cccc(-c2noc(C)n2)c1)C1CC1 | inactive |
| CCNC(=O)N[C@H]1CC[C@]2(C)CC[C@@H]([C@H](C)C(=O)NCc3ccco3)[C@H](O)[C@H]2[C@@H]1C | inactive |
| CN1C[C@@H]2CC[C@H](C1)N(Cc1cccc(OCCN3CCOCC3)c1)C2 | inactive |
| O=C(c1nc2sccn2c1CN1CCCC(CO)C1)N1CCCCC1 (stereo not drawn) | inactive |
| O=C(CCC1CCCN(S(=O)(=O)c2ccc(F)cc2)C1)NC1CCS(=O)(=O)C1 (stereo not drawn) | inactive |
| COc1cccc(CN2CC3(C2)C(=O)N(Cc2ccccc2F)C(=O)[C@@H]2C[C@@H](O)CN23)c1 | inactive |
| COc1ccc(S(=O)(=O)N2C[C@@H](Oc3ccccc3)C[C@@H]2C(=O)N2CCOCC2)cc1 | inactive |
| COC1CCOC2(CCN(C(=O)NCc3ccc(C)cc3)CC2)C1 (stereo not drawn) | inactive |
| Cc1ccc(-c2noc([C@@H]3Cc4nc[nH]c4CN3Cc3cccc(C#N)c3)n2)cc1 | 100 µM (active) |
| CC(C)CNC(=O)C1COC2(CCC(C)CC2)N1C(=O)c1cccc(F)c1 (stereo not drawn) | inactive |

| SMILES | Potency |
| --- | --- |
| CN1CCCN(C(=O)c2ccccc2OC(F)(F)F)c2ccccc21 | inactive |
| O=C1Nc2ccc(-c3ccsc3)cc2C(=O)N2CC[C@H](NS(=O)(=O)c3cccs3)[C@@H]12 | inactive |
| Cn1nc2n(c1=O)CCN(S(=O)(=O)c1ccc(C#N)cc1)CC2 | inactive |
| COCc1nncn1C1CCN(C(=O)c2ccccc2F)CC1 | inactive |
| CC(=O)NC1CC2(CCN(C(=O)CCC(=O)O)CC2)c2ccccc21 (stereo not drawn) | inactive |
| O=C(C1CCN(Cc2ccccc2-c2ccccc2F)CC1)N1CCC(c2ccccc2)CC1 | 31.6 µM (active) |
| COc1ccc(CNC(=O)CC[C@@H]2CNC(=O)[C@@H]3C[C@H](NC(=O)Nc4ccsc4)CN23)cc1 | inactive |
| Cn1ncc2c(C(=O)NCc3cccnc3)cc(C(C)(C)C)nc21 | 44.7 µM (active) |
| O=C(NC1CC1)C1CCCN(c2nc3ncccc3o2)C1 (stereo not drawn) | inactive |
| COc1ccc(CCc2nc(NC(=O)Cn3nc4c(cc3=O)CCCCC4)n[nH]2)cc1 | inactive |
| Cn1cnc(S(=O)(=O)N[C@H]2CCN(C(=O)CSCC(=O)O)[C@H](C(=O)N[C@H](Cc3ccccc3)C(N)=O)C2)c1 | inactive |
| CCc1noc(-c2cn(C3CCN(C(=O)c4ccc(Cl)cc4)C3)nn2)n1 (stereo not drawn) | inactive |
| O=C(c1ccnc(-c2nnc3ccc(N4CCOCC4)nn23)c1)N1CCCCC1 | 20 µM (active) |
| CC(C)Cc1ccc(CN2CCC3(CC2)Cc2ccccc2CNC3=O)cc1 | 25.1 µM (active) |
| CC(C)(C)CC(=O)NC1CCN(c2cnn(CC3CC3)c(=O)c2)CC1 | inactive |
| CC(=O)N1CC2(CCN(Cc3ncc[nH]3)CC2)CC1C(=O)O (stereo not drawn) | inactive |
| COCCC1(NC(=O)C2CCOCC2)CCN(C(=O)C2COc3ccccc3O2)CC1 (stereo not drawn) | inactive |
| Cc1ccc2c(c1)nc1n2[C@@H](CNC(=O)c2ccccc2)COC1 | inactive |
| CCn1cc(CN2CCCCCNC(=O)[C@@H]3CCC[C@@H]32)cn1 | inactive |
| CCn1cc(Cl)c(C(=O)N2CCCn3cc(-c4ccccc4)nc32)n1 | inactive |
| Cc1nc(C(=O)N2CC[C@H](N3CCN(C)CC3)[C@H](CCCO)C2)cs1 | inactive |
| COc1ccc(CC(=O)N2CCC[C@H]2c2nc(-c3ccccc3)no2)cc1 | inactive |
| CC(C)(C)c1coc([C@@H]2COCCN2C2CCC2)n1 | inactive |
| Cn1cnc(S(=O)(=O)N2CCC(c3noc(-c4ccccc4)n3)C2)c1 (stereo not drawn) | inactive |

| SMILES | Potency |
| --- | --- |
| Cc1ccc(CCN2C[C@]34C=C[C@H](O3)C(C(=O)N(C)Cc3nccn3C)C4C2=O)cc1 (stereo partly drawn) | inactive |
| COc1ccc(NC(=O)Cn2ccn3nc(-c4ccc(F)cc4)c(CO)c3c2=O)cc1OC | inactive |
| CC(C)CNc1ncnc2c1CN(C1CCC1)C(=O)CN2C | inactive |
| O=C(CN1C(=O)NC2(CCCCC2)C1=O)Nc1cccc(Br)c1 | inactive |
| CC1=C[C@@H](CN(CC2CC2)CC2CC2)[C@H](C(C)C)C[C@H]1Cc1nc2c(C)cccc2[nH]1 | 79.4 µM (active) |
| CN(C)C[C@@H]1CN(S(C)(=O)=O)C[C@H]1NC(=O)c1cccc(F)c1 | inactive |
| COCCCNC(=O)N1CCC(Cc2noc(-c3ccncc3)n2)C1 (stereo not drawn) | inactive |
| O=C(NCc1ccc(F)c(F)c1)c1ccc2nnc(-c3cccnc3)n2c1 | inactive |
| O=C(NCc1cccc(C(F)(F)F)c1)c1nn(CCOc2ccccc2)c2c1CNCC2 | 15.8 µM (active) |
| COc1ccc2[nH]cc(CCNC(=O)CC3=C4CCCCC4N(C)C3=O)c2c1 (stereo not drawn) | inactive |
| CCn1c(C2CCCN(C(=O)c3ccc(C(C)(C)C)cc3)C2)nn(C)c1=O (stereo not drawn) | inactive |
| OC[C@@H]1O[C@H](CNC2CCOCC2)[C@H](N2CCc3ccccc3C2)[C@@H]1O | inactive |
| O=C1CCN(Cc2ccncc2)CCCC(C(=O)Nc2cccc(F)c2)CCN1 (stereo not drawn) | inactive |
| O=C(CN1CCCC1=O)NCC1Cn2cccc2C(=O)N1Cc1ccccc1 (stereo not drawn) | inactive |
| CCOc1ccc(-c2noc(-c3ncn4c3COC(c3ccc(OC)cc3)C4)n2)cc1 (stereo not drawn) | inactive |
| Cc1cc(C(=O)N2CC[C@@H]3CN(Cc4ccccc4)[C@@H]3C2)nn1C | inactive |
| CCOc1ccc(NC(=O)Cn2c(N3CCOCC3)nc(COC)cc2=O)cc1 | inactive |
| COc1ccc(-c2cccc(C(=O)N3CCC(NC(=O)c4ccc(C(F)(F)F)cc4)CC3)c2)nn1 | inactive |
| COc1ccc(C2Cn3cnc(C(=O)N4CCC(C(=O)NC5CCCC5)CC4)c3CO2)cc1 (stereo not drawn) | inactive |
| COCCNC(=O)C[C@@H]1C[C@H]2O[C@H](CNC3CCN(C)CC3)[C@@H](O)[C@H]2O1 | inactive |
| N[C@@H](Cc1cnc[nH]1)C(=O)N1CCC(c2cc(N3CCCC3)ncn2)CC1 | inactive |
